Assay outcomes (PubChem)
DT40 TDP1 CPT = growth inhibition of DT40 Tdp1-/-;hTDP1 cells with camptothecin (screen for TDP1 inhibitors) | Potency, µM (highest dose often 46.2 µM), most hits filed as inhibitors | AID 686979 | chicken DT40 Tdp1-/-;hTDP1 cells + 20 nM CPT, ATP luminescence, 48 h | actives 12% (n = 420,000); also: nearly all actives have a fitted effect of over 55% in size
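Chicken DT40 Tdp1-/- cells complemented with human TDP1, 400 cells/well, exposed to compounds plus 20 nM camptothecin for at least 48 h at 37 C; viability read as ATP content by CellTiter-Glo luminescence.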
TDP1 cell noCPT = qHTS for Inhibitors of human tyrosyl-DNA phosphodiesterase 1 (TDP1): qHTS in cells in absence of CPT; DT40 Tdp1-/- hTDP1 cells, no CPT, ATP luminescence, 48 h; AID 686978, 2013; actives 15% (n = 420,000); Potency, µM (highest dose often 46.2 µM), most hits filed as inhibitors; also: nearly all actives have a fitted effect of over 55% in size
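No-CPT arm: Tdp1-/-;hTDP1 DT40 cells (400/well) plus compounds, incubated ≥48 hr at 37 °C. Readout CellTiter-Glo luminescence.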
IL-1B inflam inh = inhibitors of inflammasome signaling (IL-1 beta secretion) | THP-1 LPS/ATP IL-1B secretion, AlphaLISA, 16 h; hits give low values | actives 4.7% (n = 360,000) | activity change, % at 57.5 µM; in the data active = activity change below about -50%; inconclusive = mostly about -30% to -49%
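THP-1 cells pretreated 1 hr with compounds (up to 57.5 uM final), then stimulated with LPS (250 ng/mL final) plus ATP (1.25 mM final); secreted IL-1B measured by AlphaLISA after 16 hr, decreased signal indicating inhibition.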
Chronic BCR inh = blocks chronic active B-cell receptor signaling | Potency, µM (doses to about 46.1 µM), actives largely listed as inhibitors | AID 493014 | actives 0.05% (n = 340,000) | ABC-DLBCL IkBa-CBG/CBR reporter, luminescence ratio, 4 h; active = well fitted inhibition curve with a large enough effect in the signal ratio, with a control signal flat, not every such curve was filed as active; inconclusive = small, poorly fitted or top-dose-only effect, or effect the other way, or a change in a side signal; the % refers to the signal ratio
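Doxycycline induced both beetle luciferases in TMD8 lymphoma cells; IKK-driven degradation limits the IkappaBalpha-fused green signal, while red luminescence normalises for cell number and nonspecific effects. Compounds tested up to 46 uM, 4 hrs.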
SW480 rerep = inducers of DNA re-replication in SW480 colon cancer cells; actives 1.8% (n = 340,000); Potency, µM (top dose mostly 46.1 µM), most hits filed as activators; SW480 DNA re-replication, Hoechst DNA content imaging, 48 h; also: nearly all actives have a fitted effect of over 55% in size
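First, 250 cells per well were seeded. Next, compound or vehicle (23 nL) was pinned in, plates sat 48 hr at 37 C. Finally Hoechst was added for 40 min before fluorescence scanning.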
MCF10A rereplic = induces DNA re-replication in MCF 10a normal breast cells; MCF 10A DNA re-replication, Hoechst nuclear intensity, 48 h; Potency, µM (top dose mostly 46.1 µM), most hits filed as activators; actives 2.9% (n = 350,000); AID 624296; also: nearly all actives have a fitted effect of over 50% in size
Each line names hits and unclear results; the compound was inactive in the other large screens. Rows were chosen to be rich in hits. Some 19% of all compounds tested hit in one or more screens of this group. Unless noted, calls follow the shape of the dose curve; as a rule, active = well fitted curve in the direction sought with a large enough effect; inconclusive = small, poorly fitted or top-dose-only effect, or another doubt; inactive = no such curve, though single readings can be large; an effect the other way counts as inactive or inconclusive.

CSc1nnc(Cn2c(=O)sc3ccccc32)n1-c1ccccc1C	DT40 TDP1 CPT inconclusive, TDP1 cell noCPT 18µM (no result: Chronic BCR inh)
Oc1[nH]c2c(Cl)cc(Cl)cc2c1N=NC(=S)NCC1CCCO1 (centres undefined)	DT40 TDP1 CPT 3.66µM, TDP1 cell noCPT 4.61µM, Chronic BCR inh inconclusive
Cc1c(CC(=O)N2CCN(C(=O)C3COc4ccccc4O3)CC2)c(=O)oc2cc(O)c(Cl)cc12 (centres undefined)	SW480 rerep inconclusive
Cc1cccc(OCC(=O)Nc2cc(S(=O)(=O)N3CCCCC3)ccc2N2CCN(C)CC2)c1	DT40 TDP1 CPT inconclusive, TDP1 cell noCPT inconclusive
COc1ccc(-c2cn3c(C)c(C(=O)Nc4cccc(NC(C)=O)c4)sc3n2)cc1	DT40 TDP1 CPT inconclusive
COc1ccc2c(c1)OC[C@H]1[C@H]2N2C(=O)CNC(=O)[C@@]2(C)[C@H]1c1ccccc1	none
Cc1nnc(NC(=O)C2CC(=O)N(C(C)c3ccccc3)C2)s1 (centres undefined)	none
COc1ccc(-n2c(C)cc(C(=O)COc3ccc(C)nc3[N+](=O)[O-])c2C)cc1	DT40 TDP1 CPT 5.2µM, TDP1 cell noCPT 3.7µM, SW480 rerep inconclusive, MCF10A rereplic 21µM
CCCCc1cc(=O)oc2cc(OCC(=O)NCCN3CCOCC3)c(Cl)cc12	DT40 TDP1 CPT 13µM, TDP1 cell noCPT 18.4µM, MCF10A rereplic inconclusive
Cc1ccc(NC(=O)c2cc(Cl)ccc2[N+](=O)[O-])cc1C	IL-1B inflam inh -99.5
O=[N+]([O-])c1cc(F)cc(F)c1Nc1cc(F)cc(F)c1	none (no result: Chronic BCR inh)
CCc1ccc(C(O)(C(C)C)C(CN2CCOCC2)c2ccccc2)cc1 (centres undefined)	DT40 TDP1 CPT 16.4µM, TDP1 cell noCPT 16.4µM, Chronic BCR inh inconclusive, SW480 rerep inconclusive, MCF10A rereplic inconclusive
Cc1cccc(NC(=O)CSc2nccn2Cc2ccc(F)cc2)c1C	none (no result: IL-1B inflam inh, Chronic BCR inh, SW480 rerep, MCF10A rereplic)
CC(Cc1ccccc1)=NNc1ccc([N+](=O)[O-])cc1[N+](=O)[O-]	DT40 TDP1 CPT 16µM, TDP1 cell noCPT 7.3µM (no result: Chronic BCR inh)
C[C@H](CO)NC(=O)[C@H](C)[C@@H]1C[C@@]1(C)[C@@H](NC(=O)OCc1ccccc1)c1ccccc1	TDP1 cell noCPT inconclusive
Cc1cc(C)c2[nH]c(C(=O)Nc3ccc(F)cc3Br)cc2c1	none
Cc1cc(C)n(-c2ccc3cccc(NS(C)(=O)=O)c3n2)n1	DT40 TDP1 CPT 5.2µM, TDP1 cell noCPT 5.8µM, SW480 rerep inconclusive, MCF10A rereplic inconclusive
COc1ccc(CC(N)c2csc(NC(=O)Nc3cc(OC)ccc3OC)n2)cc1 (centres undefined)	DT40 TDP1 CPT 5.2µM, TDP1 cell noCPT 5.8µM (no result: Chronic BCR inh, SW480 rerep, MCF10A rereplic)
CCc1nc2ccc(C(=O)Nc3cccc(NS(C)(=O)=O)c3)cn2c1N(C)CCN1CCOCC1	none (no result: Chronic BCR inh, SW480 rerep, MCF10A rereplic)
COc1ccc(-c2nn3c(-c4cccc(C)c4)nnc3s2)cc1OC	DT40 TDP1 CPT inconclusive, TDP1 cell noCPT inconclusive, SW480 rerep inconclusive, MCF10A rereplic inconclusive (no result: Chronic BCR inh)
Cc1cc(C)nc(S[C@@H]2C[C@@H](C(=O)N3CCCN(C)CC3)N(Cc3cc(F)ccc3F)C2)n1	none (no result: IL-1B inflam inh, Chronic BCR inh, SW480 rerep, MCF10A rereplic)
CC(C)(C)N1CC(C(=O)Nc2ccc(S(=O)(=O)N3CCCCC3)cc2)CC1=O (centres undefined)	DT40 TDP1 CPT inconclusive, TDP1 cell noCPT 1.64µM
COc1ccc(NC(=O)COCc2cc(-c3ccco3)on2)cc1Cl	DT40 TDP1 CPT inconclusive (no result: IL-1B inflam inh, Chronic BCR inh, SW480 rerep, MCF10A rereplic)
NC(=O)C1CCCN(Cc2ccc3c(c2)CN(Cc2ccccc2)CCO3)C1 (centres undefined)	none (no result: IL-1B inflam inh, Chronic BCR inh, SW480 rerep, MCF10A rereplic)
Cc1cccc(COc2ccc(S(=O)(=O)N3CCOCC3)cc2[N+](=O)[O-])c1	none
CCCN(CCC)CCCNC(=O)c1ccc2c(Cl)c3c(nc2c1)CCC3	DT40 TDP1 CPT inconclusive, TDP1 cell noCPT 18µM, IL-1B inflam inh -67, Chronic BCR inh inconclusive
O=C(N/N=C/c1ccccn1)c1cccc(S(=O)(=O)Nc2ccccc2Cl)c1	DT40 TDP1 CPT 16µM, TDP1 cell noCPT 16µM
CCOC(=O)C1CCN(C(=O)c2ccc(S(=O)(=O)Nc3ccccc3OC)cc2)CC1	DT40 TDP1 CPT 9.2µM, TDP1 cell noCPT inconclusive
COC(=O)c1cc2oc3ccccc3c2n1CC(=O)Nc1ccc(OC)c(OC)c1	none (no result: IL-1B inflam inh, Chronic BCR inh, SW480 rerep, MCF10A rereplic)
COc1ccccc1C(=O)Nc1ccc(-c2cc(C(F)(F)F)nn2-c2ccccc2)cc1	DT40 TDP1 CPT 4.1µM, TDP1 cell noCPT 5.2µM (no result: IL-1B inflam inh, Chronic BCR inh, SW480 rerep, MCF10A rereplic)
CCc1cc(C(=O)N/N=C/c2ccc(O)cc2)c2ccccc2n1	TDP1 cell noCPT 8.2µM, Chronic BCR inh inconclusive, SW480 rerep inconclusive, MCF10A rereplic 23.1µM
O=C(CCNS(=O)(=O)c1ccc(Br)cc1)NCCc1ccc(Cl)cc1	DT40 TDP1 CPT inconclusive, TDP1 cell noCPT inconclusive
Cc1ccccc1NC(=O)c1ccc(Nc2c([N+](=O)[O-])cc([N+](=O)[O-])c3ccccc23)cc1	DT40 TDP1 CPT inconclusive, TDP1 cell noCPT 23.1µM, Chronic BCR inh inconclusive
CCNC(=O)COC(=O)CCC(=O)c1ccc(F)cc1	none
O=C(c1c(F)cccc1F)N1CCN(c2ccccc2F)CC1	none
Cc1ccc(S(=O)(=O)Nc2ccc(N3CCN(C)CC3)nc2)cc1	IL-1B inflam inh -65, MCF10A rereplic inconclusive
